In PubChem BioAssay AID485346 (Sanford-Burnham Center for Chemical Genomics, 2010):
Hit rate of the full screen: of about 330,000 compounds, about 10,000 (3%) were called active.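 Rule for the calls: active = inhibition of at least 50% at 8 µM in the primary screen; inactive = the rest.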 For the sample, actives were picked, then their nearest neighbours and some compounds at random.

Each compound was assayed against Protein Mdm4 (Homo sapiens) + E3 ubiquitin-protein ligase Mdm2 (Homo sapiens) (UniProt O15151+Q00987) (assay: inhibitors of human Mdm2-MdmX association, primary screen, cell-based, luminescence, split luciferase, SaOS-2, uHTS (AID 485346)). Conditions: SaOS-2 split-luciferase Mdm2/MdmX complementation, at 8 µM, hits give high values.
Protein Mdm4 (Homo sapiens) + E3 ubiquitin-protein ligase Mdm2 (Homo sapiens), sequence (O15151 whole entry, looked up): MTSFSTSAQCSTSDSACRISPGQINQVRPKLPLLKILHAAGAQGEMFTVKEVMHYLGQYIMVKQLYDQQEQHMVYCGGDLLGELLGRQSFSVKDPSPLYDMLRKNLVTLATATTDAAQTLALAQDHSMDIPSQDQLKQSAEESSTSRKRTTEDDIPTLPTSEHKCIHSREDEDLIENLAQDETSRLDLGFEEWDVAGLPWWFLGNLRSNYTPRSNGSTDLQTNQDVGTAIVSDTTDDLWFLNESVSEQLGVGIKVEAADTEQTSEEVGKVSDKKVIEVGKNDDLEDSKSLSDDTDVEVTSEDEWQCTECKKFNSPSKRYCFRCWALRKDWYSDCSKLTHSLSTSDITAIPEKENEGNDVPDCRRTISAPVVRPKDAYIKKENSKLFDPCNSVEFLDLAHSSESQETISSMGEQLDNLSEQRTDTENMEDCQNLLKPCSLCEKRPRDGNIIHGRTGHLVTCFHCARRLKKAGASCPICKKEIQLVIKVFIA
Protein Mdm4 (Homo sapiens) + E3 ubiquitin-protein ligase Mdm2 (Homo sapiens), sequence (Q00987 whole entry, looked up): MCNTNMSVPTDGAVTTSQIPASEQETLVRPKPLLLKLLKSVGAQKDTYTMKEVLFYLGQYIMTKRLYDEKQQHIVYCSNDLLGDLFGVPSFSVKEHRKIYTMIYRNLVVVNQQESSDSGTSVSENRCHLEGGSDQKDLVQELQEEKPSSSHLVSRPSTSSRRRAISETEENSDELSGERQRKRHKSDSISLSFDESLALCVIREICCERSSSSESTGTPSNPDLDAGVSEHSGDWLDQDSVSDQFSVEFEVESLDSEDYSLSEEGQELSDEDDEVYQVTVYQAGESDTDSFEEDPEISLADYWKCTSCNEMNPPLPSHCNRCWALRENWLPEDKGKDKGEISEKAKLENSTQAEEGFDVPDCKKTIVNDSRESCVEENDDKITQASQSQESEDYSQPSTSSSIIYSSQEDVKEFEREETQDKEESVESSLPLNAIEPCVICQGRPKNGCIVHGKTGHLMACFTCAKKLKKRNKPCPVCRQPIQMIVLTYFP

inhibition, inactive:
Cc1ccc(NC(=O)Nc2ccccc2)c(Br)c1 -41.3%
O=C1c2ccccc2C(=O)N1CCC(c1ccccc1)c1ccco1 (centres undefined) -4.99%
COc1ccccc1CNC(=O)COC(=O)c1cccs1 -8.99%
O=C(CCC(=O)N1CCCC1)Nc1ccc([N+](=O)[O-])cc1 8.85%
CCC/C(O)=C1\C(=O)CC(C)(C)CC1=Nc1ccccc1OC 17.5%
CCN(CC(=O)Nc1ccccc1C(=O)NC1CC1)Cc1cccs1 30.2%
COc1ccccc1N(C)S(=O)(=O)c1ccc(Cl)c(C(=O)N2CCC(C(N)=O)CC2)c1 -6.16%
COc1ccccc1C(=O)NC(=S)Nc1ccccc1N1CCCCC1 30%
Cn1nc(C(=O)OCC(=O)N(Cc2ccccc2)C(C)(C)C)c2ccccc2c1=O 14.1%
COc1ccc([C@@H]2[C@@H]3C(=O)N(C(C)(C)C)C(=O)[C@@H]3[C@]3(Cc4ccccc4)C(=O)N(c4cccc(Br)c4)C(=O)N23)cc1 37.8%
COC(=O)c1cccc(N(CC(=O)NCC2CCCO2)C(=O)CCC(=O)Nc2cc(C)on2)c1 (centres undefined) 5.29%
COCCCN1C(=O)C(=O)/C(=C(/O)c2ccc(S(=O)(=O)N3CCOCC3)cc2)C1c1ccc(F)cc1 (centres undefined) -23.9%
CCCOc1ccc(C2NC(=O)NC(c3ccccc3)=C2C(C)=O)cc1OCC (centres undefined) 14.8%
Cc1cccc(N2C(=O)N3[C@H](c4ccc(F)cc4)[C@@H]4C(=O)N(C5CCCCC5)C(=O)[C@@H]4[C@]3(Cc3ccccc3)C2=O)c1 18.2%
O=C(NNc1cc(Cl)ccc1Cl)c1cccnc1Cl 9.63%
COc1ccc(CNS(=O)(=O)c2cc3c4c(c2)CCN4C(=O)CC3)cc1 -14.5%
COc1cccc(OC)c1C(=O)N1CCN(Cc2cccnc2)CC1 -4.03%
C=CCOc1ccc(/C=C2\SC(=S)N(CCC(=O)O)C2=O)cc1 42%
COc1ccc(C(=O)OCC(=O)c2cc(C)n(CC3CCCO3)c2C)cc1[N+](=O)[O-] (centres undefined) 2.69%
CCCN1CCN(C(=O)CCCNC(=O)c2ccc(Cl)cc2)CC1 -0.622%
CCOc1ccccc1N1CCN(C(=O)COc2ccc3c(C)cc(=O)oc3c2)CC1 18.6%
NS(=O)(=O)c1ccc(CCNC(=O)CN2C(=O)c3ccccc3S2(=O)=O)cc1 27.9%
O=C(COC(=O)CCCN1C(=O)c2cccc3cccc(c23)C1=O)NC1CCS(=O)(=O)C1 (centres undefined) -2.87%
COc1ccc(S(=O)(=O)N2CCOCC2)c(C)c1C 4.93%
Cc1cccc(C(=O)OC(C)CN2CCN(C)CC2)c1 (centres undefined) 15.4%
COc1ccc(OCC(=O)Nc2ccc(NC(=O)c3ccco3)c(C)c2)cc1 -0.739%
Fc1ccccc1-c1cc2cc3c(cc2cn1)OCO3 -231%
Cc1cc(=O)cc(C)n1-c1ccc(Cl)c(Cl)c1 15.1%
CCn1c(SCC(=O)Nc2cc(C)ccc2C)nnc1-c1cnccn1 -18.6%
Cc1cc(NC(=O)CSc2nc(C(C)C)nc3sc4c(c23)CCC(C)C4)no1 (centres undefined) 48.9%
CCN(CC)C(=O)CC(c1ccc2c(c1)OCO2)c1c(OC)cc(OC)c2c(-c3ccccc3)cc(=O)oc12 (centres undefined) 13%
O=C(N[C@@H](Cc1ccccc1)C(=O)OCc1ccccc1)c1nc[nH]c1C(=O)NC1CCNCC1 20.5%
Cc1ccccc1-n1nnc2c(=O)oc3ccccc3c21 8.39%
O=C(OC1CCOC1=O)c1ccc(-c2nc3ccccc3s2)s1 (centres undefined) -9.1%
C[C@@H](C(=O)N1CCNCC1)n1cc(CCC(=O)O)nn1 3.92%
Cc1cc(S(=O)(=O)N2CCOCC2)ccc1OCC(=O)N1CCOCC1 -24.7%
Cc1ccc2c(C)c(C(=O)N(C)CCC3CCCCO3)oc2c1C (centres undefined) 27.9%
C/C(=N/OC(=O)c1ccc(Br)cc1)c1ccc(C)cc1 5.85%
Cc1ccsc1/C=N/Nc1ccc(Cl)nn1 -10.7%
CN(C)c1ccc(-c2nnc(-c3cccnc3)o2)cc1 -90.9%
COc1ccc(C(=O)ON=C2c3ccccc3-c3ccccc32)cc1OC 7.13%
Cc1c(CNCCc2ccccc2)c(C(=O)O)c(C)n1-c1ccccc1 8.96%
CC(C)CCN(C(=O)c1csnn1)C(C(=O)NC1CCCC1)c1ccccc1 (centres undefined) 1.25%
CCOC(=O)CNc1nc2ccccc2n2c(C)nnc12 1.6%
Cc1cccc(C)c1NC(=O)CCS(=O)(=O)c1cccc2nsnc12 -1.39%
CCN(CC(=O)NC(C)C)C(=O)c1cc(S(=O)(=O)N2CCCCC2)ccc1N1CCCCC1 2.7%

inhibition, active:
O=C(Nc1nnc(-c2ccccc2F)s1)c1ccccc1F 54.1%
CCCCCCSc1ccc([C@@H]2[C@@H]3C(=O)N(CC)C(=O)[C@@H]3[C@]3(C(=O)OC)CCCCN23)cc1OC 54.2%
Cc1ccccc1OCCOc1ccc([N+](=O)[O-])cc1/C=N/n1cnnc1 58.7%
O=C(NCC1CCCO1)c1cc2c([nH]c3ccccc32)c(-c2ccc(F)cc2)n1 (centres undefined) 69.3%
COc1cc2[nH]c(=S)n(Cc3ccc(F)cc3)c(=O)c2cc1OC 81.3%
Cc1ccc(-c2csc(NC3OC(=O)c4ccccc43)n2)cc1 (centres undefined) 63.6%
O=C(c1[nH]ncc1-c1ccc(Cl)cc1)C1CO1 (centres undefined) 78.2%
CC(C)Cc1nc(Nc2ccc(S(=O)(=O)N3CCCC3)cc2)c2nnn(Cc3ccccc3)c2n1 68.6%
Cn1cc([N+](=O)[O-])c(C(=O)Nc2cnn(Cc3ccc(F)cc3)c2)n1 61.3%
CC(C)(C)CC(C)(C)NCC(O)COCCOc1ccc(Br)cc1 (centres undefined) 65.4%
CC(=O)N1CCc2c(sc(NC(=O)CCS(=O)(=O)c3ccccc3)c2C#N)C1 86.2%
COc1ccccc1-n1nnnc1S(=O)(=O)Cc1ccc(Cl)cc1 99.3%
COc1ccccc1N1CCN(C(=O)c2cc(=O)c3cc(C)cc(C)c3o2)CC1 63.5%
